# An excerpt weighted towards active compounds, which were near 2.4% of everything screened.
# LT uptake inh: blocks cellular internalization of anthrax lethal toxin; Cells, anthrax lethal toxin internalization, FRET ratio (460/530); hit rate 0.67% among 70,000; Potency, µM (doses to about 40 µM), inactives show top-dose activity change, negative = inhibition, actives largely listed as inhibitors; note: % is set by controls: 0 for no effect and ±100 for the full control effect; nearly all actives have a fitted effect of over 50% in size
# SmPrx2 inh: inhibitors of Schistosoma mansoni peroxiredoxin 2 | S. mansoni Prx2 activity coupled to TGR/GSH (TGR is thioredoxin glutathione reductase), NADPH fluorescence loss, qHTS | Potency, µM | hit rate 0.07% among 65,000 | AID 448
#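 Prx2 inhibition was measured as reduced NADPH consumption when electrons flowed from NADPH through TGR and glutathione to Prx2 and H2O2. Plates were read kinetically over 8 min; enzyme reagents were held at 4 deg C during dispensing.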
# AmpC inh no det: inhibitors of E. coli AmpC beta-lactamase without detergent; Potency, µM (doses to about 28.7 µM), inactives show top-dose activity change, negative = inhibition; AmpC nitrocefin hydrolysis, absorbance 480 nm, no detergent; hit rate 1.8% among 71,000; P00811; note: % of control where 0% means no effect
# Target sequence (P00811 whole entry, looked up): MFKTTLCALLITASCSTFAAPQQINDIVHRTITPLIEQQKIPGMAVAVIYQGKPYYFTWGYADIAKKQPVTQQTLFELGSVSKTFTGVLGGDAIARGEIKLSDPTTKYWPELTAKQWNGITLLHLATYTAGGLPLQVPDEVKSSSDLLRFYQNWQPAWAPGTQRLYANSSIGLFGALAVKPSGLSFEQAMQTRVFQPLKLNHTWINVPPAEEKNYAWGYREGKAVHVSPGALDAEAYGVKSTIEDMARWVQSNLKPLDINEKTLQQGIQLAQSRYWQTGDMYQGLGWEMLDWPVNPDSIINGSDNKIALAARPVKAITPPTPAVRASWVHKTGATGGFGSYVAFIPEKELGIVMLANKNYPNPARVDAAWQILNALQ
#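 AmpC, 20 mM phosphate pH 7.0; 15 min cpd preinc, RT; start with nitrocefin (800 uM stock); A480 kinetic read, 20 s intervals, 4 min. No-enzyme wells = negative control.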
# AmpC inh det: blocks E. coli AmpC beta-lactamase in presence of detergent; Potency, µM (highest dose often 28.7 µM), inactives show at the highest dose activity change, negative = inhibition; hit rate 0.09% among 71,000; AID 584; P00811; purified AmpC, nitrocefin hydrolysis with detergent; active = well fitted curve in the direction sought with a large enough effect; inconclusive = small, poorly fitted or top-dose-only effect; note: % is set by controls: 0 for no effect and ±100 for the full control effect
#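 E. coli AmpC (5.3 nM) in 20 mM phosphate pH 7.0 with 0.01% Triton X-100, preincubated 15 min RT with compound; nitrocefin (2 uL of 800 uM stock) hydrolysis followed by 480 nm absorbance every 20 s over 4 min.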
# Numbers without * were called inactive; ? = inconclusive; / = no result shown; ! = a repeat was not active; [ ] = remark or other dose. Unless noted, calls come from the whole dose curve. Potency is the fitted concentration of half-maximal effect.
SMILES,LT uptake inh,SmPrx2 inh,AmpC inh no det,AmpC inh det
COc1ccccc1CNc1nc(-c2ccccc2CN(C)C)nc2ccccc12,?,>57,57.2%,12.0%
CCC/C=C(\CCC)C(NC(=O)c1ccc(C(F)(F)F)cc1)c1ccccc1 (stereo not drawn),-16.9%,>57,20µM*[single pt active],3.0%
O=C1OC2(c3cc(Br)c(O)c(Br)c3Oc3c2cc(Br)c(O)c3Br)c2c(Cl)c(Cl)c(Cl)c(Cl)c21,?,/,-21.1%,2.4%
N[C@H](C(=O)N[C@@H]1C(=O)N2C(C(=O)O)=C(Cl)CS[C@@H]12)c1ccccc1,8.3%[3.58 µM],>57,-10.6%[12.8 µM],-5.7%[12.8 µM]
COc1ccc(-c2oc3cc(OC)c(OC(C)=O)c(OC)c3c(=O)c2OC)cc1OC(C)=O,?,37*,17.6%,0.2%
COc1ccc(C(=O)N2CCC[C@@]3(CCN(Cc4cc(C(F)(F)F)cc(C(F)(F)F)c4)C3)C2)cc1,17.5%,>57,29.5%,-2.4%
S=C(Nc1ccccc1)Nc1ccccc1C#Cc1ccccc1,?,>11.4,5.01µM*,-0.3%
O=C(O)c1ccc2cc(-c3ccc(O)c(C45CC6CC(CC(C6)C4)C5)c3)ccc2c1,10µM*,/,/,/
Cc1cccc(NC(=O)NCCN2C(=O)C3C4C=CC(C4)C3C2=O)c1 (stereo not drawn),-7.7%,>57,3.98µM*[single pt active],11.2%
CS(=O)(=O)N1CCC(C(=O)N2CCC(Cc3ccccc3)CC2)CC1,3.5%,>57,12.6µM*,?
COc1ccc(CN2C(=O)C3C4C=CC(C4)C3C2=O)cc1 (stereo not drawn),3.0%,>57,-0.1%,-2.8%
Clc1ccc2c(NC3CCC(N4CCCCC4)CC3)ccnc2c1 (stereo not drawn),2.51µM*,>57,4.9%[5.75 µM],1.4%[5.75 µM]
COc1ccc(NC(=O)/C=C\c2ccc(Cl)cc2)cc1,?,>57,-12.3%,-0.2%
COCC(=O)N1CCC[C@@]2(CCN(c3ncccn3)C2)C1,2.9%,>57,20.9%,1.9%
O=C1C=CC2=C3c4cc(O)c(O)cc4C[C@@]3(O)COC2=C1O,25.1µM*,>57,15.8µM*,-14.1%
CN(C)CCNC(=O)c1ccc(CS(=O)(=O)c2c(Cl)cccc2Cl)o1,-21.8%,>57,9.9%,4.4%
COc1cccc(Cn2c(=O)c(-c3ccc(F)cc3)nc3cnc(OC)nc32)c1,?,>57,2.8%,1.6%
CCOC(=O)OCC,-0.6%,/,-5.3%,6.4%
CC1(C(=O)NC2CCCCCC2)CCC(=O)N1Cc1ccc2c(c1)OCO2 (stereo not drawn),-1.8%,>57,40.9%,2.7%
COc1ccc(Br)cc1C1CC(=O)N2CN(C)CSC2=C1C#N (stereo not drawn),-11.8%,>57,3.98µM*[single pt active],13.1%
COc1c2ccoc2nc2c(OC)c(OC[C@H](O)C(C)(C)O)ccc12,12.6µM*!,>57,8.6%,-4.2%
CCOC(=O)C1CCN(CC(O)COc2ccc(C(C)(C)C)cc2)CC1 (stereo not drawn),-14.8%,>57,59.6%,-1.3%
Cc1ccc(-c2nc(NC(=O)CSc3nnc(C)s3)ns2)cc1,-12.4%,>57,3.98µM*[single pt active],10.9%
Cc1cc2ccccc2n1CCNC(=O)C(C)C,-6.1%,>57,21.5%,10.0%
O=C(c1ccco1)N1CCC2(CCCN(Cc3ccccc3)C2)CC1,16.7%,>57,0.7%,0.7%
SMILES,LT uptake inh,SmPrx2 inh,AmpC inh no det,AmpC inh det
Brc1ccc(-c2nnc3sc(CNC4CCCC4)cn23)cc1,-11.3%,>57,3.98µM*[single pt active],10.4%
CC(=O)c1ccc(OCC(O)CN2CCN(Cc3ccccc3)CC2)cc1 (stereo not drawn),-7.6%,>57,3.98µM*[single pt active],14.3%
O=C(O)CCSc1ncnc2nc[nH]c12,-7.6%[8 µM],>57,2.4%[5.75 µM],-3.5%[5.75 µM]
COc1ccc(CCNC(=O)C2(C)CCC(=O)N2Cc2ccc3c(c2)OCO3)cc1OC (stereo not drawn),-0.9%,>57,3.98µM*[single pt active],11.5%
Cc1cc2nc([C@H](C)C(=O)c3ccc(Cl)cc3)c(=O)[nH]c2cc1C,-3.2%[8 µM],>57,-6.6%[5.75 µM],-4.9%[5.75 µM]
CC1(C)S[C@@H]2[C@H](NC(=O)C3(N)CCCCC3)C(=O)N2[C@H]1C(=O)O,-12.4%[3.58 µM],>57,0.00631µM*,0.0126µM*
CCN1CCN(C(=O)C2CC(c3ccc(F)cc3)=NO2)CC1 (stereo not drawn),-7.1%,>57,3.98µM*[single pt active],13.4%
N#CCCn1c(=O)c(-c2cc(F)cc(F)c2)nc2cnc(OCc3ccccc3)nc21,-25.7%,>11.4,6.4%,1.9%
COc1cccc2cc3c(=O)n(-c4ccccc4)nc-3oc12,6.7%,>57,3.16µM*[single pt active],10.6%
Cc1noc(C)c1S(=O)(=O)N(CC(=O)N1CCc2ccccc21)c1ccc(C(C)C)cc1,-10.1%,>57,3.98µM*[single pt active],14.3%
Brc1ccc(-c2nnc3sc(CNCc4ccc5c(c4)OCO5)cn23)cc1,-10.2%,>57,3.98µM*[single pt active],7.7%

# Screens as filed in PubChem BioAssay.
